Consider 40 sequences from the supplement of paper PMC6555819.

The subject of this assay is VDR:RXRa (NR concentration 270 nM, RXRa partner concentration 90 nM). Nature of the assay: PBM binding z-score (relative to random genomic background probes); higher = stronger binding; sequences stand for … in GC…GCGATTGACAGCGTAGAATGAAGG
How it is done:
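Protein-binding microarray (Agilent 4x180K custom design, double-stranded 60-nt probes: 5' GC cap, 34-nt variable region, 24-nt constant primer region; full probe sequence given). Purified or IVT nuclear receptor:RXRα heterodimers (3:1 NR:RXRα, mostly 270:90 nM) or homodimers were incubated for 1 h in PBS with 2% milk and no ligand, then detected with Alexa488 antibodies. Fluorescence from o1-orientation probes (~5 replicates averaged) was converted to z-scores against 500 random hg19 background probes. Variable regions are seed direct-repeat (DR0–DR5) sites, all their single-nucleotide variants and half-site ablations.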
Sequence TCTAGCAGGCCAGAGGGTCTCTCAAGAGGTACGG gave a PBM binding z-score of -0.687.

For AGAATGAGGTTACCAAAGATCAAGGAAACGCTTG, the PBM binding z-score amounted to 1.81.

Turning to CGTCCAAGGTCATAGGACGTCAGTGAAGACAGAT, the PBM binding z-score turned out to be 4.13.

Turning to GATACAGGGTCAAGGCCAGGGTACGCGTATTGAT, the PBM binding z-score was 4.71.

Consider CGTCCAAGGTCATAGGAGGTCAGGGAAGACAGAT, for which the PBM binding z-score is 6.49.

The sequence AGAATGAGGTTAAGATCAGGGATACAGAATACAT registered a PBM binding z-score of 1.47.

TCTGCTAGGTCAGTTGGTCAGATAACGAGCTGCC returned a PBM binding z-score of 0.238.

Regarding CCTATTAATTGACCATAAGGGCAACCGAAGCTCG, the PBM binding z-score is 0.371.

The sequence TCAGACAGGTGAAGGGAACTCAGGTACGCAGTCG gave a PBM binding z-score of 0.951.

Sequence ACTAGTTGGTCAGCTGCGGTCACACACAATTCGG yielded a PBM binding z-score of 0.586.

On to AGAATGAGGTTATTAAGATCAGGGAATTGCGGTC, for which the PBM binding z-score was found to be 2.62.

On to GATACAGGGTCAAGCCCAGAGTACGCGTATTGAT, for which the PBM binding z-score turned out to be 4.5.

In turn, TCTTGTAGCTCAACAGGAGGTTAAGAAAGATCGA had a PBM binding z-score of 0.0738.

For GCTGCTAGGTCAACTGATGGACAGCTAAAGCTCG, the PBM binding z-score came to 1.27.

The sequence CGAACTAGGTCAATGACAGGACAGTGAATAGTAA returned a PBM binding z-score of 1.38.

ACTATTAGTTGACTTAGGGCAATCGATACGACGC gave a PBM binding z-score of 0.462.

CCTACTGGGCCACGAAGGGTCATTGATTCAGTGA gave a PBM binding z-score of 3.09.

The sequence CAGCTTAGGTCAGGGCCAGTATAGGAGGAACGTT came in with a PBM binding z-score of 0.513.

Take TCTTGTAGATCATAGGTTAAGAAAGCCGAAGCCT: the PBM binding z-score is 0.86.

On to TAGCCTAGGTTATTGGGCCAGTATAGTACGCATC, for which the PBM binding z-score was -0.034.

As to CGTCCAAGGTAAAGGTCAGTGAAAGAGACTCGAA, the PBM binding z-score was determined as 2.43.

Take ATAGGTAGGTTAAGGGTCATTCAGGTTGGTTCGC: the PBM binding z-score was 5.65.

Turning to TCTAGCAGGCCAGAGGGTCACTCCAGAGGTACGG, the PBM binding z-score was found to be 0.993.

On to CCTACTGGGGCAGAAAGGTTACCATACCATCCGG, for which the PBM binding z-score stood at 0.923.

Turning to AGTCAAAATTCAGGACGAGGTAACGTAAAGCACG, the PBM binding z-score was -0.107.

The sequence GCTTATAGATCAAGGTTAAGAAAGACTAAGCTAA returned a PBM binding z-score of 0.244.

Regarding AGTCCAAGTTCAGGACGAGGTAACGTAAAGCACG, the PBM binding z-score is 2.51.

The sequence CCTAGGAGGCCAATCTGGGTCACTCAAGGCTTGA showed a PBM binding z-score of 1.21.

For the sequence GCGACTGGGGCATCAGCAGGTTGCCATAACTTAA, the PBM binding z-score is -0.532.

Turning to CCTACTGGGCCAAAAAGGTTATTGATGCCGATAA, the PBM binding z-score amounted to 1.6.

The sequence CCTACTGGGCCACGAAAGGTCACTGATTCAGTGA displayed a PBM binding z-score of 3.77.

Sequence CCTACTGGGCCTTCAGGTCATTGATATCAACGTT returned a PBM binding z-score of 1.45.

CGTCGAAGGTCAAGGTCAGTGAAAGAGACTCGAA: the PBM binding z-score is 4.25.

In the case of CGTCCAAGGACAAGGTCAGTGAAAGAGACTCGAA, the PBM binding z-score was 1.54.

For CCTATTAGTTGACCATAAGGGCAACCAAAGCTCG, the PBM binding z-score came to 0.939.

GCTGCTAGGTCAGGTTGGGCAGCTAACGGGTACG returned a PBM binding z-score of -0.00639.

With TCAGACAGGTGAAAGTAACTCAGGTACGCAGTCG, the PBM binding z-score stood at 0.591.

Take CCGAGTAGGTTATGGGGCAATCAGGCAACGGTGA: the PBM binding z-score worked out at 0.00491.

Sequence ATATGTAGGTTAAGGGTCATTCATGTTGGTTCGC displayed a PBM binding z-score of 5.08.

As for ATCTTTAGGTAAGACTCAGTTCAGTGAAGAACGC, the PBM binding z-score amounted to 0.748.
